Measurements reported in PubChem BioAssay (NCI).
About 83,000 compounds went through this panel and 20% of them were active in at least one assay; those are over-represented in the sample as a whole.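 How to read the values: 0–100, growth inhibition (40 = 60% inhibited); 0, no net growth; -100 to 0, cell death (-40 = 40% of starting cells died; -100 = all dead).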 The source made the active and inactive calls. How the source made its calls: active means growth percent below 10; inactive means the rest.

tested on: A549/ATCC NSCLC; assay: NCI-60 one-dose screen, 48 h (100 = growth as untreated, 0 = no growth, -100 = all killed); conditions: 10 µM unless noted

| SMILES | growth |
| --- | --- |
| CN(C)CCNc1nc2ccccc2c2c(=O)c3ccccc3sc12 | 13.2% (inactive) |
| Nc1nc2ccc(CNc3ccc(C(=O)NC(CC(=O)O)C(=O)O)cc3)cc2c(=O)[nH]1 (centres undefined) | 11% (inactive) |
| CC12CCC3C(CCC4CC(O)CCC43C)C1C/C(=C/O)C(=O)O2 (centres undefined) | 100% (inactive) |
| COc1cc(/C=C/C(=O)c2ccc(Oc3ncnc4ccccc34)cc2)cc(OC)c1OC | 73.1% (inactive) |
| Nc1n[nH]c2cccc(C#Cc3cccc(NC(=O)c4cccc(C(F)(F)F)c4)c3)c12 | 43.4% (inactive) |
| COc1ccc(-c2nn(-c3ccc(NC(=O)c4ccc(Cl)c(C(F)(F)F)c4)cc3)cc2-c2ccncc2)cc1Cl | 31% (inactive) |
| CCCN1C(=O)CSC1=Nc1ccc2cc3ccc(N=C4SCC(=O)N4CCC)cc3nc2c1 | 41.4% (inactive) |
| CCOC(=O)C1=C(N)Oc2cc(OC)ccc2C1c1ccc(F)c(F)c1 (centres undefined) | 42.1% (inactive) |
| CC(C(C(=O)N1CCCCC1)N1CCCCC1)N1CCCCC1 (centres undefined) | 94% (inactive) |
| COc1ccc2c(-c3ccc(F)cc3)c(C#N)c(=NC(C)=O)oc2c1 | 53.4% (inactive) |
| COc1ccc(-c2nnc(SCC(=O)Nc3ccc(C(=O)/C=C/c4ccc(Cl)cc4)cc3)o2)cc1OC | 90.7% (inactive) |
| COc1cccc(/C=N/C(=S)NC2(C)C3CCC(C3)C2(C)C)c1O (centres undefined) | 74.7% (inactive) |
| CC1(C)N=C(N)N=C(N)N1c1ccc(OCC(=O)Nc2ccccc2)c(Cl)c1 | 11.2% (inactive) |
| FC(F)(F)c1cn(CCN2CCOCC2)c2ncnc(Cl)c12 | 94.5% (inactive) |
